# PubChem BioAssay AID2330 (Broad Institute, 2010)
# About 2,800 (7.6%) of roughly 37,000 compounds were called active. Not shown: some 1% with an inconclusive outcome. No stated cut-off is given here; in the data, active means inhibition above about 80%; inconclusive means no clear call, values can overlap the other calls; inactive means below that. The entries come from a sample that favours actives as a whole.
# Test: NOMO-1 AML cell viability reduction, primary screen, STK33 inhibitor project, CellTiter-Glo luminescence (AID 2330)
# Conditions: NOMO-1 AML viability, 72 h, stronger effect = higher value, concentration not given here
row,Compound,inhibition
1,C[C@H]1CN([C@@H](C)CO)C(=O)Cc2cc(NC(=O)C3CC3)ccc2O[C@@H]1CN(C)C(=O)NC1CCCCC1,-0.0688% (inactive)
2,COc1ccccc1NC(=O)CSc1nc2cc3ccccc3cc2[nH]1,108% (active)
3,COc1ccc(N(Cc2cc3ccccc3[nH]c2=O)C(=O)c2cccc(OC)c2)cc1,-11% (inactive)
4,C[C@@H]1CN([C@H](C)CO)C(=O)c2cc(NC(=O)CCN3CCOCC3)ccc2O[C@H]1CN(C)Cc1ccc(Oc2ccccc2)cc1,5.92% (inactive)
5,C[C@@H]1CN([C@@H](C)CO)C(=O)c2cc(NC(=O)Cc3ccccc3)ccc2O[C@@H]1CN(C)CC1CCCCC1,17.8% (inactive)
6,C[C@H]1CN([C@@H](C)CO)C(=O)Cc2cc(NC(=O)NC3CCCCC3)ccc2O[C@@H]1CN(C)Cc1ccc(Oc2ccccc2)cc1,94.9% (active)
7,CN1C(=O)C(Cc2ccccc2)(Cc2ccccc2)c2ccccc21,96.7% (active)
8,CCn1c(SCC(=O)O)nnc1-c1ccc(OC)cc1,-32.5% (inactive)
9,Cc1noc(C)c1NC(=O)Nc1cccc2c1O[C@@H](CN(C)CC1CCCCC1)[C@H](C)CN([C@@H](C)CO)C2=O,-7.61% (inactive)
10,COc1cc(NC(=O)COc2ccc(Br)cc2)ccc1NC(=O)c1ccccc1Cl,13.7% (inactive)
11,C[C@@H]1CN([C@H](C)CO)C(=O)Cc2cc(NC(=O)Cc3ccccc3)ccc2O[C@@H]1CN(C)Cc1ccccc1,-13.8% (inactive)
12,Oc1c(Cl)cc(Cl)cc1C1Nc2cc(C(F)(F)F)ccc2-n2cccc21 (stereo not drawn),114% (active)
13,Nc1nnc(SCC(=O)Nc2ccc(F)c(Cl)c2)s1,10% (inactive)
14,C[C@@H]1CN([C@@H](C)CO)C(=O)c2cccc(NC(=O)Nc3ccc(C(F)(F)F)cc3)c2O[C@@H]1CN(C)S(=O)(=O)c1cccs1,96.7% (active)
15,C[C@H]1CN([C@@H](C)CO)C(=O)c2cccc(NS(=O)(=O)c3ccccc3)c2O[C@@H]1CN(C)C(=O)Nc1ccc(C(F)(F)F)cc1,-8.64% (inactive)
16,Cc1noc(C)c1NC(=O)Nc1cccc2c1O[C@@H](CN(C)Cc1ccc3c(c1)OCO3)[C@@H](C)CN([C@@H](C)CO)C2=O,13.5% (inactive)
17,Nc1nnc(SCCN2C(=O)c3ccccc3S2(=O)=O)s1,32.8% (inactive)
18,NC(=O)CSc1oc(-c2cccs2)nc1S(=O)(=O)c1ccccc1,11.4% (inactive)
19,Cc1cccc(C)c1NC(=O)C(C)N(c1ccc(Cl)cc1)S(C)(=O)=O (stereo not drawn),-16.6% (inactive)
20,COc1ccc(CN(C)C[C@H]2Oc3c(NC(=O)c4cnccn4)cccc3C(=O)N([C@H](C)CO)C[C@@H]2C)cc1,5.98% (inactive)
21,C[C@@H]1CN([C@H](C)CO)C(=O)Cc2cc(NS(C)(=O)=O)ccc2O[C@H]1CN(C)S(=O)(=O)c1ccccc1,-9.84% (inactive)
22,CC(C)NC(=O)Nc1ccc2c(c1)C(=O)N([C@@H](C)CO)C[C@@H](C)[C@H](CN(C)C(=O)NC1CCCCC1)O2,30.5% (inactive)
23,Cc1ccc(S(=O)(=O)Nc2ccc3c(c2)CC(=O)N([C@@H](C)CO)C[C@@H](C)[C@@H](CN(C)S(=O)(=O)c2ccccc2)O3)cc1,5.59% (inactive)

row,Compound,inhibition
1,C[C@@H]1CN([C@H](C)CO)C(=O)c2cc(NS(=O)(=O)c3cccs3)ccc2O[C@H]1CN(C)Cc1ccncc1,-4.5% (inactive)
2,COc1ccc(S(=O)(=O)N(C)C[C@H]2Oc3ccc(N(C)C)cc3C(=O)N([C@@H](C)CO)C[C@@H]2C)cc1,11.7% (inactive)
3,Cc1ccc(NC(=O)C2C3C=CC(C3)C2C(=O)O)cc1 (stereo not drawn),-5.27% (inactive)
4,C[C@@H]1CN([C@H](C)CO)C(=O)c2cccc(NC(=O)Nc3cccc4ccccc34)c2O[C@@H]1CN(C)C(=O)Nc1ccc(F)cc1,97% (active)
5,C[C@H]1CN([C@@H](C)CO)C(=O)c2cc(NC(=O)Nc3ccccc3)ccc2O[C@@H]1CN(C)C(=O)Nc1ccccc1,6.27% (inactive)
6,C[C@@H]1CN([C@H](C)CO)C(=O)Cc2cc(NC(=O)Nc3ccc(F)cc3)ccc2O[C@@H]1CN(C)Cc1ccc2c(c1)OCO2,31% (inactive)
7,O=C(CC1SC(=NC2CC3C=CC2C3)NC1=O)Nc1ccccc1Cl (stereo not drawn),8.48% (inactive)
8,C[C@@H]1CN([C@H](C)CO)C(=O)Cc2cc(NC(=O)Nc3ccc(F)cc3)ccc2O[C@@H]1CN(C)C(=O)Nc1ccc2c(c1)OCO2,10.5% (inactive)
9,O=C(CSc1nnc2c(n1)[nH]c1ccccc12)Nc1cccc(C(F)(F)F)c1,112% (active)
10,Cc1ccc(S(=O)(=O)N(C)C[C@H]2OCCCC[C@@H](C)Oc3ccc(NS(C)(=O)=O)cc3C(=O)N([C@H](C)CO)C[C@@H]2C)cc1,20.5% (inactive)
11,C[C@@H]1CN([C@H](C)CO)C(=O)Cc2cc(NC(=O)CCCN(C)C)ccc2O[C@@H]1CN(C)Cc1ccc(Oc2ccccc2)cc1,19.5% (inactive)
12,C[C@H]1CN([C@@H](C)CO)C(=O)c2cccc(NC(=O)Nc3ccc(C(F)(F)F)cc3)c2O[C@@H]1CN(C)Cc1ccccc1,72.2% (inactive)
13,C=C1C(=O)OC2/C=C(\C)CC3C=C(CC/C=C(\C)CCC12)C(=O)O3 (stereo not drawn),114% (active)
14,COc1cc(O)cc(C)c1C(=O)OC1C(CO)OC(n2ccc(=O)[nH]c2=O)C1OC(C)=O (stereo not drawn),6.97% (inactive)
15,C[C@@H]1CN([C@H](C)CO)C(=O)c2cccc(NS(=O)(=O)c3cn(C)cn3)c2O[C@@H]1CN(C)Cc1ccc(C(F)(F)F)cc1,-20.1% (inactive)
16,C[C@@H]1CN([C@@H](C)CO)C(=O)Cc2cc(NC(=O)Nc3ccc4c(c3)OCO4)ccc2O[C@@H]1CN(C)CC1CCCCC1,88.2% (active)
17,CC(C)NC(=O)Nc1cccc2c1O[C@H](CN(C)S(=O)(=O)c1cccs1)[C@@H](C)CN([C@H](C)CO)C2=O,-9.32% (inactive)
18,COc1ccc(S(=O)(=O)Nc2ccc3c(c2)CC(=O)N([C@H](C)CO)C[C@@H](C)[C@@H](CN(C)C(=O)Nc2cccc4ccccc24)O3)cc1,-1.33% (inactive)
19,COc1ccc(NC(=O)N(C)C[C@@H]2Oc3c(NC(=O)Nc4cccc5ccccc45)cccc3C(=O)N([C@@H](C)CO)C[C@H]2C)cc1,33.8% (inactive)
20,C[C@@H]1CN([C@H](C)CO)C(=O)c2cc(NS(=O)(=O)c3ccc(F)cc3)ccc2O[C@@H]1CN(C)C(=O)Nc1cccc2ccccc12,15.5% (inactive)
21,O=C(NCc1ccccn1)C(=O)Nc1cccc(Cl)c1Cl,-11.7% (inactive)
22,COc1ccc(NC(=O)Nc2ccc3c(c2)C(=O)N([C@@H](C)CO)C[C@@H](C)[C@H](CN(C)Cc2ccc(Cl)c(Cl)c2)O3)cc1,39.3% (inactive)
23,O=C1Cc2ccc(F)cc2CC1C1=Cc2ccc(F)cc2CC1 (stereo not drawn),114% (active)

row,Compound,inhibition
1,Cc1ccc(S(=O)(=O)N(C)C[C@@H]2Oc3ccc(NC(=O)Nc4ccc5c(c4)OCO5)cc3C(=O)N([C@@H](C)CO)C[C@@H]2C)cc1,45.7% (inactive)
2,CCn1c(SCC(=O)c2ccc(OC)cc2)nnc1-c1ccc(Cl)cc1Cl,-7.21% (inactive)
3,CNC[C@@H]1Oc2ccc(NC(=O)Nc3ccc4c(c3)OCO4)cc2C(=O)N([C@H](C)CO)C[C@@H]1C,6.4% (inactive)
4,C[C@H](CO)N1C[C@H](C)[C@H](CN(C)S(C)(=O)=O)Oc2ccc(NC(=O)c3ccncc3)cc2CC1=O,-14.9% (inactive)
5,C[C@@H]1CN([C@H](C)CO)C(=O)c2cccc(NC(=O)c3nc4ccccc4s3)c2O[C@H]1CN(C)S(=O)(=O)c1ccc(Cl)cc1,61.5% (inactive)
6,CNC[C@H]1Oc2c(NC(=O)C3CC3)cccc2C(=O)N([C@@H](C)CO)C[C@@H]1C,15.2% (inactive)
7,Cc1c(CCC(=O)O)c(=O)oc2cc(OCc3ccc(Br)cc3)ccc12,19.3% (inactive)
8,C[C@H](CO)N1C[C@H](C)[C@H](CN(C)Cc2ccc(C(F)(F)F)cc2)Oc2ccc(NS(=O)(=O)c3ccc(Cl)cc3)cc2C1=O,58.5% (inactive)
9,C[C@H]1CN([C@@H](C)CO)C(=O)c2cc(NC(=O)Cc3cn(C)c4ccccc34)ccc2O[C@H]1CN(C)Cc1ccc(Cl)c(Cl)c1,84% (active)
10,CCOC(=O)c1c(CN2CCOCC2)nc2c3ccccc3ccn12,-2.66% (inactive)
11,C[C@@H]1CN([C@@H](C)CO)C(=O)Cc2cc(NC(=O)C3CCCCC3)ccc2O[C@@H]1CN(C)C(=O)Nc1ccc(C(F)(F)F)cc1,37.5% (inactive)
12,C=C1CCC(C)C(C)(CCC2=CC(OC)OC2=O)C/C=C\C=C\1C(=O)O (stereo not drawn),9.74% (inactive)
13,C[C@@H]1CN([C@H](C)CO)C(=O)c2cccc(NC(=O)c3nc4ccccc4s3)c2O[C@H]1CN(C)Cc1ccccc1,96.6% (active)
14,Cc1ccc(C)c(OCC(=O)Nc2ccccc2C#N)c1,15.4% (inactive)
15,COc1cc(O[C@@H]2O[C@H](CO[C@H]3OC[C@](O)(COC(=O)c4ccc(O)c(OC)c4)[C@H]3O)[C@@H](O)[C@H](O)[C@H]2O)ccc1O,120% (active)
16,C[C@H](CO)N1C[C@H](C)[C@@H](CN(C)C(=O)Nc2ccccc2)Oc2c(NC(=O)CCCCCC(=O)Nc3ccccc3N)cccc2C1=O,21.7% (inactive)
17,C[C@@H]1CN([C@@H](C)CO)C(=O)c2cc(NS(=O)(=O)c3ccccc3)ccc2O[C@@H]1CN(C)Cc1ccc(C(=O)O)cc1,28.2% (inactive)
18,Cc1ccc(S(=O)(=O)N(C)C[C@H]2Oc3ccc(NS(=O)(=O)c4ccccc4)cc3CC(=O)N([C@@H](C)CO)C[C@H]2C)cc1,-0.416% (inactive)
19,C[C@H]1CN([C@@H](C)CO)C(=O)c2cc(NC(=O)Nc3ccccc3)ccc2O[C@H]1CN(C)S(C)(=O)=O,15.5% (inactive)
20,COc1cc(/C=C/C(=O)O[C@@H]2O[C@H](CO[C@@H]3O[C@H](CO)[C@@H](O)[C@H](O)[C@H]3O)[C@@H](O)[C@H](O)[C@H]2OC(=O)/C=C/c2cc(OC)c(O)c(OC)c2)cc(OC)c1O,14.7% (inactive)
21,Cc1ccc(S(=O)(=O)Nc2cccc3c2O[C@@H](CN(C)CC2CCCCC2)[C@H](C)CN([C@@H](C)CO)C3=O)cc1,10.5% (inactive)
22,C[C@@H]1CN([C@H](C)CO)C(=O)c2cc(NC(=O)Cc3ccccc3)ccc2O[C@H]1CN(C)S(=O)(=O)c1cn(C)cn1,4.97% (inactive)
